Source: PubChem
An excerpt weighted towards active compounds, which were near 3.6% of everything screened.
D1 agonist – agonists of human D1 dopamine receptor; P21728; HEK293 T-REx D1 cells, calcium flux, agonist mode; activation, % at 2 µM; hit rate 1% among 360,000
Target sequence (P21728 whole entry, looked up): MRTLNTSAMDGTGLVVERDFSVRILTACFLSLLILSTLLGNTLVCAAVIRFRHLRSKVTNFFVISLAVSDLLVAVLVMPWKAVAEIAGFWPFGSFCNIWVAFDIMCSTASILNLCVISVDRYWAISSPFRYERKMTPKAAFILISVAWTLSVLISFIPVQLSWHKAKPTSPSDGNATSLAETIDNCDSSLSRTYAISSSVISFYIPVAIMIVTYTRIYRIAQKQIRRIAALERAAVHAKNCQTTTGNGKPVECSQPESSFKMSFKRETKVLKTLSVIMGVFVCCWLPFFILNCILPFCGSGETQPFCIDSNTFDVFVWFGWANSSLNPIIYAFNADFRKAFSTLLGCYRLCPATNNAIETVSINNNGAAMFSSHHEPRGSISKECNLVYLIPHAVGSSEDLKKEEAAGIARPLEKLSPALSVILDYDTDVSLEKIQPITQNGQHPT
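Tetracycline-induced HEK293 TREx D1 cells, force-coupled to calcium signalling, were dye-loaded with a no-wash calcium kit. Compound was pin-added after a 10 s baseline. Fluorescence was read kinetically at 1 cycle/s for 180 s, with calcium rises flagged as agonism.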
TRHR ag – agonists of human TRH receptor; TRHR cells, calcium flux fluo-8, FDSS agonist mode; activation, % at 2 µM; hit rate 0.18% among 360,000; AID 493084
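Fluo-8-loaded TRHR cells; 10 s baseline, compound added, kinetic Ca2+ fluorescence read 1/s, agonist mode.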
TRHR PAM – allosterically enhances the human TRH receptor; P34981; TRHR cells, fluo-8 calcium fluorescence, EC20 TRH enhancement; enhancement, % at 2 µM; hit rate 0.66% among 360,000; in the data active = enhancement above about 30%
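Enhancer read-out: after compound pinning and an initial kinetic agonist-mode read, an EC20 of TRH (10 nM final) was injected and fluo-8 calcium signal (Ex 480/Em 530) followed at 1 s/cycle for 100 cycles in TRHR-expressing cells.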
D1 PAM – human D1 dopamine receptor positive modulation | hit rate 0.036% among 360,000 | AID 504651 | P21728 | potentiation, % at 10 µM | HEK293 TREx D1 cells, calcium flux, dopamine EC20 potentiation; in the data active = potentiation above about 30%
LDHA block – inhibitors of human lactate dehydrogenase A. P00338. purified LDHA, NADH/diaphorase-resazurin fluorescence; hits give low values. activity change, % (values are at about 110 or 230 µM). hit rate 0.15% among 480,000. AID 1347041; in the data active = activity change below about -30%
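Enzyme activity of human lactate dehydrogenase 5 (2 nM; 0.06 mM NADH, 0.2 mM pyruvate, 5 min, RT) is measured via a resazurin/diaphorase fluorescence readout of residual NADH.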
D1 antag – antagonists of human D1 dopamine receptor | P21728 | HEK293 TREx D1 cells, calcium flux, dopamine EC80; hits give low values | activity change, negative = inhibition, % at 10 µM | hit rate 3.2% among 360,000 | AID 504652; in the data active = activity change below about -30%
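Compound effects on dopamine-evoked calcium signalling were measured in tetracycline-induced HEK293 Trex D1 cells. Dopamine at EC80 followed a 180 s compound pre-read, and fluorescence was tracked kinetically for 180 s more.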
Numbers stand for hits; – = inactive; · = not tested or not shown. Cut-off read from the data, not from the text of the source, unless noted: active = activation above about 30%; inactive = the rest.

SMILES	D1 agonist	TRHR ag	TRHR PAM	D1 PAM	LDHA block	D1 antag
Cc1cc(C)c(NC(=O)C2CCCN2CCO)c(C)c1 (stereo unspecified)	–	–	–	–	–	–
CC(C)C(=O)OCCN=C1NS(=O)(=O)c2ccccc21	–	–	–	–	–	-36
Cc1ccc(OCCCCN2CCC(C)CC2)c(Br)c1	–	–	–	–	–	–
C=CCOC(=O)C1=C(C)NC(SCC(=O)Nc2nccs2)=C(C#N)C1c1ccc(Cl)cc1 (stereo unspecified)	–	–	–	–	–	-70
CCn1c(CC23CC4CC(CC(C4)C2)C3)nnc1SCc1ccc(F)cc1	·	·	·	·	–	·
COc1ccccc1-c1c(C)nn2c(C)cc(C)nc12	–	–	–	–	–	-35.8
CCOC(=O)N1CCN(C(=O)CN(c2cc(Cl)cc(Cl)c2)S(C)(=O)=O)CC1	·	·	·	·	–	·
CN(C)CCCN(C(=O)c1ccc2c(c1)OCCO2)c1nc2ccc(Cl)cc2s1	33	–	–	–	·	–
CSCCC(NC(=O)c1ccc(Cl)cc1)C(=O)OCC(=O)c1ccc[nH]1 (stereo unspecified)	–	–	–	–	–	-34.5
CC1CCN(CC(O)CN2c3ccccc3Sc3ccccc32)CC1 (stereo unspecified)	33	–	–	–	–	-89
O=C(O)CCc1ccc(-c2ccc(F)cc2)n1NC(=O)c1ccco1	–	–	–	–	–	-88
CCc1ccc(NCc2cc3cc4c(cc3n(CC(=O)Nc3ccc(C)cc3)c2=O)OCO4)cc1	48.5	–	–	–	–	–
CC(=O)c1ccc(N2CCN(C(=O)CCc3ncc(-c4ccc(C)c(C)c4)o3)CC2)c(F)c1	·	·	·	·	–	·
CCC(C)(C)C(=O)N1CCC(C(=O)NC2CCCCCC2)CC1	·	·	·	·	–	·
c1ccc(CN2C3=NCCN3c3ccccc32)cc1	–	–	–	–	–	–
COc1cc(/C=C(\C#N)C(=O)c2ccc(O)c(O)c2)cc(I)c1O	37.8	–	–	–	-44.5	–
O=C(NCc1ccc(Cl)cc1)C1=Cc2cc(Br)ccc2OC1	–	–	–	–	–	–
CC1C(=O)CCC1(C(=O)O)c1ccccc1 (stereo unspecified)	–	–	33	–	–	–
COc1ccc(C2=NS(=O)(=O)N(C)C(C(=O)Nc3ccc(OC)c(OC)c3)=C2)cc1	–	–	–	–	–	-34
CC(C)c1ccc(-c2nc(N3CCCCC3)[nH]c(=O)c2C#N)cc1	–	–	–	–	–	–
Cc1ccc(NC(=O)CN2CCOCC2)cc1S(=O)(=O)N1CCCCC1	·	·	·	·	–	·
N=c1ccn(O)c2ccccc12	·	·	·	·	–	·
O=S(=O)(/N=C(/Nc1ccccc1F)c1ccccc1)c1ccccc1	–	–	–	–	–	–
CC(=O)c1cccc(NS(=O)(=O)c2ccc3c(c2)CC(C)N3C(C)=O)c1 (stereo unspecified)	·	·	·	·	–	·
Cc1cccnc1NC(=O)Nc1cccc(Cl)c1	–	–	32	–	–	–
SMILES	D1 agonist	TRHR ag	TRHR PAM	D1 PAM	LDHA block	D1 antag
FC(F)(F)c1cccnc1Oc1ccc(C2=NCCS2)cc1	37	–	–	–	–	–
Fc1ccc(NC(=S)N2CCCN(c3ccc(C(F)(F)F)cn3)CC2)c(F)c1	–	–	–	–	–	-54
Cc1ccc(C(=O)NCc2coc(-c3cccs3)n2)c(C)c1	·	·	·	·	–	·
N#Cc1ccc(/C=C/C(=O)c2ccco2)cc1	–	–	–	–	–	–
CCn1c2c(c(=O)n3ncc(C(=O)N4CCN(c5ccc(Cl)cc5)CC4)c13)CN(Cc1ccc(OC)cc1)CC2	–	–	–	–	–	-46
CCOc1cc2c(cc1OCC)CN(C(=O)c1cccc(S(=O)(=O)N3CCCC3)c1)CC2	–	–	–	–	–	-36.0
Cc1ccc(OCc2cc(C(=O)N3CCC(Oc4cccnc4)CC3)no2)cc1C	–	–	–	–	–	–
CN1C(=O)S/C(=C\C(=O)O)C1=O	·	·	·	·	–	·
CCOc1ccc(NS(=O)(=O)c2ccc(C(=O)NCC(c3ccco3)N(C)C)cc2)cc1 (stereo unspecified)	70	–	–	–	–	–
O=[N+]([O-])c1ccc(CCn2ccnc2)cc1	–	–	–	–	–	–
O=C(COc1ccc([N+](=O)[O-])cc1)Nc1ccc(NC(=O)c2ccccc2)cc1	–	–	–	–	–	–
Cc1ccc(NC(=O)CCCSc2ccccc2)cc1S(=O)(=O)N1CCOCC1	–	–	–	–	–	-40
Cc1ccc(NS(=O)(=O)c2ccc(NC(C)c3ccc(C)o3)c([N+](=O)[O-])c2)c(C)c1 (stereo unspecified)	·	·	·	·	–	·
Cn1nc(C(F)(F)F)c(-c2ccc(Br)cc2)c1NC(=O)Nc1ccc(F)cc1F	–	–	–	–	–	-34.1
CNc1c(NC(=O)NC(C)C)c(=O)oc2ccccc12	·	·	·	·	–	·
CCCn1c(C)cc(C(=O)CSc2nc3nc(C)cc(C)n3n2)c1C	–	–	–	–	–	-49
CCCCNCC#CCOc1cc(C)ccc1C(C)C	87	–	–	–	–	–
Cc1[nH]c2ccccc2c1C(=O)/C=C/c1ccc(F)c(F)c1	·	·	·	·	–	·
COc1cccc(-c2nc(CCNC(=O)COc3ccc(Cl)cc3)cs2)c1	·	·	·	·	–	·
CC(C)=CC(=O)N(C)Cc1ccc(C(=O)NCC(F)(F)F)cc1	·	·	·	·	–	·
O=C(COC(=O)c1cccc(S(=O)(=O)N2CCN(c3ccccc3)CC2)c1)NCc1ccco1	–	–	35	–	–	–
CC1CCN(CC(=O)N2c3ccccc3CC2C)CC1 (stereo unspecified)	–	–	–	–	–	–
COc1ccc(CC(=O)Nc2ccc(NC(=O)c3ccccc3F)cc2)cc1	54.1	–	–	–	–	–
Cc1cc(=O)n2c(C(=O)Nc3cccc(Cl)c3)c(C(=O)Nc3ccccc3)sc2n1	·	·	·	·	–	·
O=C(NC1CCCCC1)N(Cc1nc2ccccc2c(=O)[nH]1)C1CCCC1	–	–	–	–	–	-64
SMILES	D1 agonist	TRHR ag	TRHR PAM	D1 PAM	LDHA block	D1 antag
Cc1ccccc1NC(=O)N1CCC(C(=O)c2ccc(F)cc2)CC1	–	–	–	–	–	–
Cc1ccccc1OCC(=O)Nc1ccc2c(c1)nc(Cn1cccn1)n2CC(C)C	·	·	·	·	–	·
CCCNC(=O)OCCC12CC3CC(CC(C3)C1)C2	33	–	–	–	–	–
COc1ccc(CNC(=O)c2cnc(N(C)C)nc2)cc1	–	–	–	–	–	–
COC(=O)CNC(=O)c1ccccc1	·	·	·	·	–	·
CCCOC(=O)C1=C(C)Nc2nnnn2C1c1cc(Br)ccc1OCC (stereo unspecified)	·	·	·	·	-32	·
COc1ccccc1NC(=O)NC1CCCc2ccccc21 (stereo unspecified)	–	–	–	–	–	–
CN(C)CCCN1C(c2ccccc2)=CC(=C(C#N)C#N)C2=C1CCCC2	·	·	·	·	–	·
CCCSC(=S)c1c(C)[nH]n(-c2ccccc2)c1=O	35	–	–	–	–	–
COc1ccccc1NC(=O)CCCCC(=O)Nc1ccccc1OC	–	–	–	–	–	–
CCc1ccc2oc(=O)cc(-c3oc4ccccc4c3NC(=O)C3CC3)c2c1	·	·	·	·	–	·
